The record followed here is ChEMBL document CHEMBL3988442, “University of Dundee, Small-Polar-MMV Screening Library” (2021).

In experiment [1] the target is T1, Aspartate--tRNA(Asp/Asn) ligase (Mycobacterium tuberculosis (strain ATCC 25618 / H37Rv)) (UniProt P9WFW3). Further: in the data most compounds retested in dose-response had high values.
T1 sequence (whole entry): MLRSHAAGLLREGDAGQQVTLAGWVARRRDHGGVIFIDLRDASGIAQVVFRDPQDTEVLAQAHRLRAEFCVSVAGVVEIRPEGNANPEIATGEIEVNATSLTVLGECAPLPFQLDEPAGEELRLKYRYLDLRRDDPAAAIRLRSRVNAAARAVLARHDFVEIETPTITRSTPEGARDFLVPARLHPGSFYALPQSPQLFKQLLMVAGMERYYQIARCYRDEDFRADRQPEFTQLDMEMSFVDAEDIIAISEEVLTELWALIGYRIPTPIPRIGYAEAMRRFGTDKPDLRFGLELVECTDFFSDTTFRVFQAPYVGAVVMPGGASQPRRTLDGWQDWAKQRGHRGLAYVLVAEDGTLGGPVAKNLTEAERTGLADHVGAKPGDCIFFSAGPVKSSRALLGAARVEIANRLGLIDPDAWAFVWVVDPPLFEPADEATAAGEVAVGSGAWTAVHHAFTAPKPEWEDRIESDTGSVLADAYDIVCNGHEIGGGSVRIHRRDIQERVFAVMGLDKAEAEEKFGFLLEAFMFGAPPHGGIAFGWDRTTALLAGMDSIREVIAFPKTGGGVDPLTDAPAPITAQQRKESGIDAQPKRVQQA
Put plainly: Assay for Asp RNA synthetase-1 from Mycobacterium tuberculosis. Type of experiment: functional. Also on record: scale not given: direction of the effect not stated beside the values. The conditions noted are these: 30 µM.

Experiment [2] addresses Shiga toxin 2 (Escherichia coli O157:H7) (UniProt P09385+P09386). Put plainly: E. coli 0.157:H7 Shiga Toxin SOP - stx2 screening assay. The class given is functional. Also on record: scale not given: direction of the effect not stated beside the values. As to conditions: 30 µM.

For the compound `CC1CCN(CCNC(=O)c2cncnc2C(C)C)CC1`, the Percent Effect in experiment [1] is -2.54%; in experiment [2], -18.7%.

Take `COc1cc(CCC(=O)NC2CC2)ccc1OCC(F)(F)F`: the Percent Effect in experiment [1] turned out to be 1.01%; in experiment [2] it was 30.2%.

Turning to `Nc1nccc(NCc2cc3n(n2)CCCN(C(=O)C2CCC2)C3)n1`, the Percent Effect worked out at 0.0228% in experiment [1] and 1.54% in experiment [2].

Take `Cc1cnn(C2CCCN(C(=O)c3ccn(C)c(=O)c3)C2)c1` (centres undefined): the Percent Effect in experiment [1] is -2.74%; in experiment [2], 22%.

Turning to `Cn1cccc1C(=O)N1CCc2ncc(Cn3cccn3)n2CC1`, the figures for the Percent Effect in experiment [1] and in experiment [2] were -0.291% and -19.1%, respectively.

`CCc1noc(C2CCN(C(=O)CCn3nc(C)cc3C)CC2)n1`: the Percent Effect was 8.14% in experiment [1] and -32.8% in experiment [2].

`CC(C)S(=O)(=O)NCC1CCCN(C(=O)c2cccnc2)C1` (centres undefined): the Percent Effect was -0.834% in experiment [1] and -4.9% in experiment [2].

Take `O=C(c1ccnnc1)N1CCN2C[C@H](Oc3cccc(F)c3)C[C@H]2C1`: the results for the Percent Effect in experiment [1] and in experiment [2] were -0.611% and -1.95%, respectively.

As to `Cc1cc(CN2CC[C@H]3C(=O)N(c4ccccc4)CCO[C@H]3C2)no1`, the Percent Effect in experiment [1] is -4.96%; in experiment [2], -8.26%.

Consider `O=C(CCc1nccs1)N1CCCC(N2CCNC2=O)C1` (centres undefined), for which the Percent Effect in experiment [1] is 6.01%; in experiment [2] it was -8.24%.

Turning to `CC(C)c1nnc(NC(=O)NCc2ccnc(N(C)C)c2)s1`, the Percent Effect in experiment [1] was -3.25%; in experiment [2], -21.8%.

For `Cn1nc(CNC(=O)C2COc3ccccc3O2)cc1C1CC1` (centres undefined), the values for the Percent Effect in experiment [1] and in experiment [2] were 6.34% and 17%, respectively.

As for `CCN(CC1CCOC1)C(=O)c1cccnc1N1CCOCC1` (centres undefined), the Percent Effect in experiment [1] is -1.66%; in experiment [2] it was 25.6%.

For `CSCC[C@H](NC(=O)Cn1ccc2c(Cl)cccc21)C(=O)O`, the figures for the Percent Effect in experiment [1] and in experiment [2] were -3.22% and -22%, respectively.

With `c1ncc(Nc2nccc(C3CCCCN3CC3CCCCC3)n2)cn1` (centres undefined), the Percent Effect in experiment [1] is 0.28%; in experiment [2], -0.91%.

Regarding `Cc1csc(C2CCCN(C(=O)c3cnc[nH]3)C2)n1` (centres undefined), the Percent Effect came out at 5.76% in experiment [1] and 16.6% in experiment [2].

In the case of `CCOc1ccc(-n2nnc(C(=O)O)c2-c2ccncc2)cc1`, the Percent Effect in experiment [1] was 3.77%; in experiment [2], -21.9%.

As to `Cc1cc(NC(=O)CN2CCOC(Cn3cccn3)C2)n(C)n1` (centres undefined), the Percent Effect in experiment [1] is -3.92%; in experiment [2], -12.8%.

Regarding `Fc1ccc(CN2CC[C@H]3O[C@@H](COCC4CCOCC4)CC[C@H]32)cc1`, the Percent Effect is 0.838% in experiment [1] and -14.5% in experiment [2].

Regarding `Cc1cc(N2CCN(CC(=O)N(C)C)CC2)nc(-c2ccncc2)n1`, the values for the Percent Effect in experiment [1] and in experiment [2] were -3.92% and -5.53%, respectively.

As for `Cc1ccc(N2CC[C@H]3OCC[C@@]3(C(=O)NC(C)C)C2)nn1`, the values for the Percent Effect in experiment [1] and in experiment [2] were -2.66% and 7.17%, respectively.

Consider `Cc1nc(CN2CCOC(Cn3cncn3)C2)nc2ccccc12` (centres undefined), for which the results for the Percent Effect in experiment [1] and in experiment [2] were -2.91% and 16.4%, respectively.
